Compound activity: PubChem BioAssay, several laboratories
Hits are enriched below; roughly 0.5% of the tested compounds scored in any of these assays.
E coli growth-1 = E. coli V3065 growth inhibition, primary screen, counter-screen for AddAB inhibitor project, absorbance, OD600 | 18 h | inhibition, % at 11.9 µM | 0.27% of 330,000 active | AID 449728, 2010;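 active means inhibition above the campaign's mean inhibition across all tested compounds plus 3 SD, cut at about 9.9% in these data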;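 further: uninfected addAB+ strain grown without phage in ampicillin broth; 0% = DMSO wells and 100% = ciprofloxacin 0.95 µg/ml wells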
AddAB inh = growth inhibition of E. coli expressing H. pylori AddAB, primary screen, AddAB inhibitor project, absorbance. inhibition, % at 11.9 µM. 0.29% of 330,000 active. AID 435030, 2010; in the data active means inhibition above about 12%;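 further: 0% = vehicle wells of infected cells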
Tat export inh = E. coli Tat export inhibitors, primary screen, MC4100, TorA-mCherry reporter, fluorescence, single point. inhibition, % at 10 µM. 0.036% of 340,000 active;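 active means mean replicate inhibition at least 50% and at least half of replicates individually reaching 50%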;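 further: exported cargo escapes ClpAP degradation while cytoplasmic cargo is degraded and loses fluorescence; 0% = median of neutral control wells and 100% = median of NaSCN control wells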
E coli growth-2 = E. coli growth inhibition, primary screen, OD600; Escherichia coli growth, 23 h; hits give low values; OD600 absorbance (test concentration not listed); 0.21% of 330,000 active;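 active means OD600 absorbance below the run mean of sample wells minus 3.6 SD, in any replicate, cut at about 0.56 in these data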
phage Ecoli inh = growth loss of phage-infected E. coli, primary screen, RecBCD inhibitor project, absorbance, with phage, HTS | inhibition, % at 11.9 µM | 0.26% of 360,000 active | AID 651602, 2012; in the data active means inhibition above about 11%
The depositor's hits bear a star.

COC(=O)NC(c1ccccc1)[C@@]1(C)CC1C(C)C(=O)Nc1ccc2ccccc2c1 (some centres undefined) was read as E coli growth-2 0.66.
Screening CC[n+]1c(/C=C2\Sc3ccccc3N2C)ccc2cccc(C)c21 returned Tat export inh 11, E coli growth-2 0.33* and phage Ecoli inh 2.
Screening O=C(Nc1ccccc1)Nc1ccc(Cl)c([N+](=O)[O-])c1 returned E coli growth-1 6, AddAB inh 7, Tat export inh -4, E coli growth-2 0.48* and phage Ecoli inh 3.
O=C(CSc1nc2ccccc2[nH]1)Nc1ccc2c(c1)OCCO2 was read as E coli growth-1 10*, AddAB inh 12, Tat export inh -5, E coli growth-2 0.62 and phage Ecoli inh 9.
Screening O=C(CC(=O)c1cc(Cl)ccc1O)c1ccccc1 returned E coli growth-1 -2, AddAB inh -3, Tat export inh -14, E coli growth-2 0.48* and phage Ecoli inh -3.
CCCOc1ccc(C(=O)NNC(=S)NC(C)=O)cc1 was read as E coli growth-1 -7, AddAB inh 4, Tat export inh -19, E coli growth-2 0.27* and phage Ecoli inh 7.
`CCCCCCNC(=O)NC(C(=O)NCCCC1CN2C(=NCC2Cc2ccccc2)N1CCc1cccc(OC)c1)C(C)C` (centres undefined) gave E coli growth-2 0.65.
`CC(C)n1ncc2c(C(=O)O)cc(C3CC3)nc21` gave E coli growth-1 -5, AddAB inh 0, Tat export inh -11, E coli growth-2 0.74 and phage Ecoli inh -2.
CCC(C)C(N)c1cn(C(CCCN=C(N)N)C(=O)N2CCNCC2)nn1 (centres undefined) was read as E coli growth-2 0.7.
`CNC(=O)Nc1cccc(C(F)(F)F)c1` gave E coli growth-1 5, AddAB inh 8, Tat export inh 0, E coli growth-2 0.7 and phage Ecoli inh 10.
Screening COC(=O)c1ccc(C=NOCC(=O)Nc2cc(F)ccc2F)cc1 returned E coli growth-2 0.53*.
CC(C)(C)C1COC(=O)C(Cc2ccc(F)cc2)CCC=CCC(CC(=O)N(CCO)Cc2ccccc2)C(=O)N1 (centres undefined) was read as E coli growth-2 0.66.
Screening CC(=O)N1CCN(c2ccc(NC(=S)NC(=O)C=Cc3ccccc3)cc2)CC1 returned E coli growth-2 0.68.
Fc1ccc(CN2CCCN(Cc3nc(-c4ccc5c(c4)OCO5)no3)CC2)cc1 was read as E coli growth-1 0, AddAB inh 3, Tat export inh -2, E coli growth-2 0.66 and phage Ecoli inh 4.
For CC(CN=[N+]=[N-])CN1CCC(C(C)(C)C)CCC1=O (centres undefined) the results were E coli growth-2 0.67.
Oc1ccc(C[C@@H]2CNCCN2CCc2cc(C(F)(F)F)cc(C(F)(F)F)c2)cc1 was read as E coli growth-1 0, AddAB inh 0, Tat export inh -3 and phage Ecoli inh 3.
Screening CC(=O)CC1c2cc(F)ccc2S(=O)(=O)N1c1ccc(N(C)C)cc1 (centres undefined) returned E coli growth-2 0.68.
Screening COc1cccc(C=NNc2ncnc(Cl)c2N)c1O returned E coli growth-2 0.17*.
`COc1cc(/C=C/C(=O)O)ccc1O` gave E coli growth-1 1, AddAB inh 3, Tat export inh 4, E coli growth-2 0.77 and phage Ecoli inh 2.
CCCCNC(=S)Nc1ccc(Cl)cc1 was read as E coli growth-1 2, AddAB inh 3, Tat export inh -3, E coli growth-2 0.65 and phage Ecoli inh 3.
Screening NC1=NCC(Cc2ccc(O)cc2)N1CCCCC1CCCCC1 (centres undefined) returned E coli growth-2 0.45*.
For Cc1cc(COC(=O)C2N3C(=O)C(NC(=O)COc4ccccc4)C3SC2(C)C)on1 (centres undefined) the results were E coli growth-2 0.69.
For O=c1[nH]sc2ccccc12 the results were Tat export inh -1, E coli growth-2 0.066* and phage Ecoli inh 4.
`CCCCCCCCCn1c2c(c(=N)c3c1CCC3)CCC2` gave E coli growth-1 10*, AddAB inh 5, Tat export inh -11 and E coli growth-2 0.49*.
CCC(=O)NC(C)c1cc(Cl)c2cccnc2c1O (centres undefined) was read as E coli growth-1 -4, AddAB inh -4, Tat export inh 0, E coli growth-2 0.69 and phage Ecoli inh 7.
O=C(Nc1cccnc1)Nc1cc(Cl)cc(Cl)c1 was read as E coli growth-1 4, AddAB inh 4, Tat export inh -11, E coli growth-2 0.5* and phage Ecoli inh 10.
For Oc1c(C(c2cccs2)N2CCN(c3ccccc3)CC2)ccc2cccnc12 (centres undefined) the results were E coli growth-1 9 and AddAB inh 12.
Screening CCCOc1ccc(C(=O)NNC(=S)NC(=O)CC)cc1 returned E coli growth-1 -1, AddAB inh -2, Tat export inh -29, E coli growth-2 0.4* and phage Ecoli inh 4.
For COC(=O)[C@@]12CCCN1C(c1ccc(-c3ccc(F)cc3)c(OC)c1)C1C(=O)N(C)C(=O)C12 (some centres undefined) the results were E coli growth-2 0.68.
For O=C(c1ccc(O)c(Br)c1)c1cc(Br)ccc1O the results were Tat export inh -6, E coli growth-2 0.39* and phage Ecoli inh 11.
FC(F)(F)c1cc(CCN2CCNCC2CC2CCCCC2)cc(C(F)(F)F)c1 (centres undefined) was read as E coli growth-2 0.46*.
For COc1ccc(C(=O)NC(=S)NNC(=O)c2cnccn2)cc1 the results were E coli growth-1 -5, AddAB inh -3, Tat export inh 4, E coli growth-2 0.43* and phage Ecoli inh -2.
C=CCNC(=O)C(C#N)=Cc1c(N(Cc2ccccc2)Cc2ccccc2)nc2ccccn2c1=O was read as E coli growth-2 0.74.
`COc1ccc(NC(=O)CC2C(=O)N(c3cccc(C)c3)C(=O)N2C2CCCCC2)cc1` (centres undefined) gave E coli growth-1 0, AddAB inh 0, Tat export inh -4, E coli growth-2 0.74 and phage Ecoli inh 2.
